# Hits are enriched below; roughly 3.6% of the tested compounds scored in any of these assays.
# NRP1-CendR mod: modulators of CendR peptide binding to NRP-1, primary screen, biochemical, fluorescence polarization, uHTS. Neuropilin-1 (Homo sapiens), O14786. FAM-RPARPAR peptide binding to NRP-1. inhibition, % at 25 µM. hit rate 0.85% among 360,000. AID 602438, 2012;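 active means inhibition or corrected inhibition above about 18%, plus a signal ratio from 0.5 to 1.5, limit read from the data, passing the limit was not always enough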
# NadD inh: inhibitors of S. aureus NadD, primary screen, biochemical, colorimetric, uHTS | Nicotinate-nucleotide adenylyltransferase NadD (Staphylococcus aureus N315) | purified NadD enzyme, colorimetric absorbance read-out | inhibition, % at 20 µM | hit rate 0.78% among 360,000 | AID 602399, 2012; in the data active means inhibition above about 26%
# Myeloid diff MLP: induction of myeloid progenitor differentiation, primary screen, cell-based, flow cytometry, MLPCN library | ER-HoxA9 myeloid progenitors, lysozyme-GFP differentiation | calls only at 10 µM | hit rate 1% among 360,000 | AID 624256, 2012;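 active means normalized GFP-positive differentiation at or above the plate's own cutoff, the solvent-only control mean plus 3 SD; inconclusive means no clear call, values can overlap the other calls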;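 further: cells exposed to compound for four days before flow analysis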
# FAS-TE inh: FAS thioesterase domain inhibitors, primary screen, biochemical, fluorescence intensity, uHTS; hit rate 0.67% among 360,000; recombinant FAS-TE, OMFH fluorogenic substrate, fluorescence endpoint; inhibition, % at 15 µM; AID 602261, 2012; Fatty acid synthase (Homo sapiens), P49327;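 active means compounds whose normalised, plate-corrected inhibition of enzyme fluorescence in the single-dose primary screen is 50% or more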
# CRFR2-BP antag: antagonists of CRF-BP/CRF-R2 complex, primary screen, cell-based, HEK293, calcium dye fluorescence, uHTS; CRF-induced calcium fluorescence; inhibition, % at 11.8 µM; hit rate 0.59% among 350,000; AID 588475, 2011;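 active means inhibition of the ligand-induced calcium signal above about 50% at the single tested concentration, limit read from the data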
# Myeloid diff CP1: inducers of myeloid progenitor differentiation, confirmation, cell-based, GFP/Mac1 flow cytometry, cherry pick 01. hit rate 2% among 2,300. ER-HoxA9 myeloid progenitors, GFP/Mac1 double-positive flow. calls only. shares compounds with Myeloid diff MLP;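 active means share of green or green-and-red cells above 9 and 9% in run 1 or 4 and 3% in run 2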
# GFP autofluor: counter-screen for myeloid differentiation promoters: compound fluorescence. shares compounds with Myeloid diff MLP. ER-HoxA9 myeloid progenitors, no estrogen, GFP autofluorescence flow cytometry; vehicle wells 0%, positive control 100%. fluorescence response, % (no concentration beside the values). hit rate 7.4% among 2,300. AID 651707;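 active means over 5% cells positive for green fluorescent reporter, or over 2% positive for both it and APC stain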
# Calls only; – = inactive; ? = inconclusive; · = no result given; + = active, no number.
SMILES,NRP1-CendR mod,NadD inh,Myeloid diff MLP,FAS-TE inh,CRFR2-BP antag,Myeloid diff CP1,GFP autofluor
Cc1ccc(/C=C/c2nnc(-c3cccs3)o2)cc1,–,–,–,–,–,–,–
O=C(NCCCn1ccnc1)NC(C(F)(F)F)C(F)(F)F,–,–,–,–,–,–,–
Cc1ccc(N/C(N)=N/c2nc3c(c(=O)[nH]2)CCCC3)c(C)c1,–,–,+,–,–,–,–
CCOC(=O)/C(C#N)=C/c1cc2ccccc2nc1N1CCOCC1,–,–,–,–,–,·,·
CC(=O)c1ccccc1OC(=O)c1ccco1,–,–,+,–,–,–,–
O=C(NC1(C(F)(F)F)NC(=O)N(Cc2ccco2)C1=O)c1cccnc1 (stereo not given),–,–,+,–,–,–,–
CCOc1ccccc1CN(Cc1ccco1)S(=O)(=O)c1ccc(-n2cnnn2)c(OC)c1,–,–,+,–,–,–,–
CCC(C)Sc1ccc(-c2nc3cc(C)ccn3c2NC2CCCCC2)cc1 (stereo not given),–,–,+,–,–,+,–
O=C(c1ccc(Br)cc1)N1CCC2(CC1)NCCc1[nH]cnc12,–,–,–,–,–,·,·
Cc1cccc(CS(=O)(=O)Cc2ccc(C(=O)NCc3cccs3)o2)c1,–,–,–,–,–,·,·
COC(=O)/N=C/c1c(NCc2ccccc2)nc2c(C)cccn2c1=O,–,–,–,–,–,·,·
CO[C@H]1CN(C)C(=O)c2ccc(NC(=O)NC(C)C)cc2OC[C@H](C)NC[C@H]1C,–,·,–,·,·,·,·
CC1=CC(C)C(=O)N(CCN2CCOCC2)C(C)=C1 (stereo not given),–,–,–,–,–,·,·
CN(C)CCCn1c(N)c(C#N)c2nc3ccccc3nc21,–,–,–,–,–,–,–
O=C1c2ccccc2NC(c2ccc(F)cc2)N1Cc1ccco1 (stereo not given),–,–,–,–,–,–,–
COc1ccc(NC(=O)CCN2CC(C)OC(C)C2)c(OC)c1 (stereo not given),–,–,+,–,–,–,–
O=S1(=O)N[C@H](Cc2ccccc2)COc2cccc(N3CCN(Cc4ccccc4F)CC3)c21,–,–,–,–,·,·,·
O=C(NC1CCCCCCC1)C1CCN(c2nc3ccccc3o2)CC1,–,–,–,–,–,–,–
O=S(=O)(c1ccc2c(c1)OCCO2)N1CCN(c2nc3ccccc3s2)CC1,–,–,–,–,–,–,–
O=C(O)CN1C(=O)/C(=C/c2ccc(SCc3ccccc3)o2)SC1=S,–,–,–,–,–,–,–
Nc1ccccc1C(=O)NNC1=C(C(=O)C(F)(F)F)CCC1,–,–,+,–,–,–,–
O=C(Nc1ccccc1Oc1ccccc1)c1cc([N+](=O)[O-])ccc1Cl,–,–,–,–,–,·,·
CCOc1cc(S(=O)(=O)NCCCN2CCOCC2)ccc1F,–,–,–,–,–,·,·
Cc1cccc(CCNc2nc3ccccc3n3nnnc23)c1,–,–,+,–,–,–,–
CN(C)S(=O)(=O)c1cccc(NC(=O)c2cccc(S(=O)(=O)N3CCCCCC3)c2)c1,–,–,+,–,–,–,–
SMILES,NRP1-CendR mod,NadD inh,Myeloid diff MLP,FAS-TE inh,CRFR2-BP antag,Myeloid diff CP1,GFP autofluor
CN1OC[C@@H]2CN(C(=O)CCc3ccccc3)[C@H](c3cccc(Oc4ccccc4)c3)C[C@@H]21,–,–,–,–,–,–,–
CCc1ccc(CNC(=O)CCc2nnc(Cc3cccc(C(F)(F)F)c3)o2)nc1,–,–,+,–,–,–,–
CC(Nc1oc(-c2ccco2)nc1C#N)c1ccccc1 (stereo not given),–,–,–,–,–,·,·
C=C1C[C@@H]2C[C@@H]2CN(S(=O)(=O)c2ccc(C)cc2)[C@@H]1c1ccco1,–,–,–,–,·,·,·
CCOC(=O)c1c(NC(=O)CC2Nc3ccccc3NC2=O)sc(C)c1C (stereo not given),–,–,–,–,–,·,·
Cc1ccc(S(=O)(=O)NCCC(=O)N2CCN(Cc3ccccc3)CC2)cc1,–,–,+,–,–,–,–
CCOC(=O)c1c(S(=O)(=O)N2CCCC(C(=O)Nc3ccc(C)cn3)C2)c(C)n(C)c1C (stereo not given),–,–,–,–,–,·,·
COC(=O)c1ccc(C2C(C(C)=O)=C(O)C(=O)N2CCO)cc1 (stereo not given),–,–,–,–,–,–,–
O=C(c1cnn2c(C(F)(F)F)cc(-c3ccccc3)nc12)N1CCCc2ccccc21,–,–,–,–,–,·,·
CCOC(=O)N1C2=NC(C(=O)OC)=C(C(=O)OC)[C@@H]3N(C)c4ccccc4[C@]23C[C@H]1C(=O)OC,–,–,–,–,–,·,·
COc1ccc(CCN(C(=O)c2cccc(F)c2)C2CC(=O)N(c3ccc(OC)cc3)C2=O)cc1 (stereo not given),–,–,–,–,–,·,·
COc1ccc(NC(=O)c2cccc(F)c2)cc1Cl,–,–,–,–,–,·,·
CC1(C)CC(=O)C=C(C#CC2(O)CCCCC2)C1,–,–,?,–,–,–,–
CCOC(=O)Cc1csc(NC(=O)C(CC(C)C)NC(=O)C2CCCCC2)n1 (stereo not given),–,–,–,–,–,·,·
CCN1/C(=C2\SC(=S)N(Cc3ccccc3)C2=O)Sc2ccccc21,–,–,–,–,–,·,·
COc1ccc(NS(=O)(=O)c2ccc(C)c(NC(=O)CNC(=O)c3ccco3)c2)cc1,–,–,–,–,–,·,·
Cc1cc(N2CCN(C(c3ccnc4ccccc34)c3nnnn3-c3c(C)cccc3C)CC2)c2ccccc2n1 (stereo not given),–,–,–,–,·,–,–
O=C(O)CN1C(=O)/C(=C\c2ccccc2OCc2ccc(Cl)cc2)SC1=S,–,–,–,–,–,·,·
CN(C)CCN1CCc2ccccc21,–,–,+,–,–,–,–
COc1ccccc1CNC(=O)CSc1nnc2ccc(-c3cccnc3)nn12,–,–,–,–,–,·,·
CC(C)(C)OC(=O)N1CC2(CCCCC2)CC1Cc1ccc(C(F)(F)F)cc1 (stereo not given),–,–,–,–,–,–,–
C[C@@]12C(=O)Nc3ccc(F)cc3C(=O)N1[C@H]1c3ccccc3OC[C@@H]1[C@@H]2c1ccccc1,–,–,–,–,–,·,·
CCn1nc(C(=O)OCC(=O)Nc2nc(-c3ccc(OC)cc3)cs2)c2ccccc2c1=O,–,–,+,–,–,–,–
O=[N+]([O-])c1ccc(/C=N/Nc2ncccc2[N+](=O)[O-])s1,–,–,–,–,–,–,–
CCCCn1nc(NC(=O)CCC)c2cc3cc(OC)ccc3nc21,–,–,–,–,–,–,–
CCCCCNc1nc2sc3c(c2c(=O)n1-c1cccc(Cl)c1)CCN(C)C3,–,–,+,–,–,–,–
O=C(NCCC(=O)N1CCCC(C(F)(F)F)C1)c1ccccc1Cl (stereo not given),–,–,–,–,–,·,·
Cc1ccc(/C=N/Nc2nc3ccccc3s2)o1,–,–,–,–,–,–,–
O=S(=O)(NCc1ccncc1)c1ccc(F)c(F)c1,–,–,–,–,–,–,–

# Source: PubChem (several laboratories)
